Reference: PubChem BioAssay AID1159580 (chemical genetic matrix, 2015)
Out of some 5,500 compounds screened, about 2,000 (36%) were called active. Another 18% or so got no clear call; they are omitted. Cut-off read from the data, not from the text of the source: active = normalized growth mostly below about 0.91 (no sharp cut-off); inconclusive = no clear call, values can overlap the other calls; inactive = mostly above about 0.92. The list shows a part of the results.

Assay: chemical genetic growth profiling, strain panel (AID 1159580);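 note: tested at 20 µM; growth read once vehicle control cultures reached saturation at 30 °C; 1 = growth at the plate median or of vehicle wells; lower values mean less growth of the strain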
Settings: S. cerevisiae deletion strains, growth OD
[1] = locus YAL040C, strain CLN3, stronger effect = lower value
[2] = locus YCL061C, strain MRC1 (second series), stronger effect = lower value
[3] = locus YDR363W, strain ESC2, stronger effect = lower value
[4] = locus YER002W, strain NOP16, stronger effect = lower value
[5] = locus YNL175C, strain NOP13, stronger effect = lower value
[6] = locus YNL197C, strain WHI3, stronger effect = lower value
[7] = locus YNL224C, strain SQS1, stronger effect = lower value
[8] = locus YOR083W, strain WHI5 (second series), stronger effect = lower value

Measured: normalized growth

CC(C)C[C@H](N)CSSC[C@@H](N)CC(C)C
inactive: [1] 0.965 | [2] 1.01 | [3] 1 | [4] 1.02 | locus YJR075W, strain HOC1, stronger effect = lower value 1 | locus YMR307W, strain GAS1, stronger effect = lower value 1.01 | locus YNL128W, strain TEP1, stronger effect = lower value 1.01 | [5] 1.01 | [6] 1.01 | [7] 1 | [8] 1.03 | locus YPL241C, strain CIN2, stronger effect = lower value 1.01

c1ccc(-c2ccccn2)nc1
inactive: [1] 0.974 | [2] 0.975 | [3] 1.02 | [4] 0.966 | locus YGR078C, strain PAC10, stronger effect = lower value 0.977 | locus YMR263W, strain SAP30, stronger effect = lower value 1 | locus YNL153C, strain GIM3, stronger effect = lower value 0.942 | [5] 0.987 | [6] 0.95 | [7] 0.991 | locus YNL322C, strain KRE1, stronger effect = lower value 1.03 | [8] 0.972

c1ccc(-c2nnc(-c3ccccn3)nc2-c2ccccc2)cc1
active: locus YAR019C, strain CDC15, stronger effect = lower value 0.857 | locus YDL132W, strain cdc53, stronger effect = lower value 0.856 | locus YDR052C, strain DBF4, stronger effect = lower value 0.908 | locus YDR054C, strain cdc34, stronger effect = lower value 0.845 | locus YFL009W, strain cdc4, stronger effect = lower value 0.812 | locus YFL029C, strain CAK1, stronger effect = lower value 0.806 | locus YFR028C, strain CDC14, stronger effect = lower value 0.871 | locus YGR092W, strain DBF2, stronger effect = lower value 0.473 | locus YHR030C, strain SLT2, stronger effect = lower value 0.531 | locus YHR079C, strain IRE1, stronger effect = lower value 0.487 | locus YJL095W, strain BCK1, stronger effect = lower value 0.47 | locus YJR016C, strain ILV3, stronger effect = lower value 0.83 | locus YKL048C, strain ELM1, stronger effect = lower value 0.683 | locus YKL101W, strain HSL1, stronger effect = lower value 0.716 | locus YKL193C, strain SDS22, stronger effect = lower value 0.867 | locus YKL203C, strain TOR2, stronger effect = lower value 0.652 | locus YLR113W, strain HOG1, stronger effect = lower value 0.581 | locus YLR133W, strain CKI1, stronger effect = lower value 0.676 | locus YLR403W, strain SFP1, stronger effect = lower value 0.631 | locus YMR205C, strain PFK2 (second series), stronger effect = lower value 0.734 | locus YMR277W, strain FCP1, stronger effect = lower value 0.871 | locus YNL207W, strain RIO2, stronger effect = lower value 0.813 | locus YNL307C, strain MCK1 (second series), stronger effect = lower value 0.623 | locus YOL078W, strain AVO1, stronger effect = lower value 0.859 | locus YOR061W, strain CKA2, stronger effect = lower value 0.662 | locus YOR119C, strain RIO1, stronger effect = lower value 0.57 | locus YPL204W, strain HRR25, stronger effect = lower value 0.661 | locus YPL256C, strain CLN2, stronger effect = lower value 0.545 | strain NNK1, stronger effect = lower value 0.814 | strain TSCII, stronger effect = lower value 0.842
inactive: locus YBL105C, strain PKC1, stronger effect = lower value 0.945 | locus YBR135W, strain CKS1, stronger effect = lower value 0.937 | locus YBR136W, strain MEC1, stronger effect = lower value 0.904 | locus YBR160W, strain CDC28, stronger effect = lower value 0.944 | locus YDL017W, strain CDC7, stronger effect = lower value 0.946 | locus YDL028C, strain MPS1, stronger effect = lower value 0.896 | locus YDL101C, strain DUN1, stronger effect = lower value 0.957 | locus YDL108W, strain KIN28, stronger effect = lower value 0.917 | locus YDL214C, strain PRR2, stronger effect = lower value 0.814 | locus YDR226W, strain ADK1, stronger effect = lower value 0.924 | locus YDR477W, strain SNF1, stronger effect = lower value 0.748 | locus YER123W, strain YCK3, stronger effect = lower value 0.704 | locus YER133W, strain GLC7, stronger effect = lower value 0.783 | locus YFR003C, strain YPI1, stronger effect = lower value 0.943 | locus YFR019W, strain FAB1, stronger effect = lower value 0.796 | locus YGR040W, strain KSS1, stronger effect = lower value 0.748 | locus YGR052W, strain FMP48, stronger effect = lower value 0.641 | locus YHR082C, strain KSP1, stronger effect = lower value 0.655 | locus YHR205W, strain SCH9, stronger effect = lower value 0.689 | locus YIL147C, strain SLN1, stronger effect = lower value 0.893 | locus YJL128C, strain PBS2, stronger effect = lower value 0.871 | locus YJL157C, strain FAR1, stronger effect = lower value 0.74 | locus YJR066W, strain TOR1 (second series), stronger effect = lower value 0.663 | locus YJR066W, strain TOR1, stronger effect = lower value 0.565 | locus YKL067W, strain YNK1, stronger effect = lower value 0.792 | locus YML070W, strain DAK1, stronger effect = lower value 0.78 | locus YMR001C, strain CDC5, stronger effect = lower value 0.903 | locus YNL006W, strain LST8, stronger effect = lower value 0.932 | locus YNL020C, strain ARK1, stronger effect = lower value 0.746 | locus YNL161W, strain CBK1, stronger effect = lower value 0.938 | locus YNL183C, strain NPR1, stronger effect = lower value 0.655 | locus YNL222W, strain SSU72, stronger effect = lower value 0.914 | locus YOL136C, strain PFK27, stronger effect = lower value 0.861 | locus YOR231W, strain MKK1, stronger effect = lower value 0.631 | locus YOR329C, strain SCD5, stronger effect = lower value 0.921 | locus YPL031C, strain PHO85, stronger effect = lower value 0.774 | locus YPL153C, strain RAD53, stronger effect = lower value 0.695 | locus YPL209C, strain IPL1, stronger effect = lower value 0.931 | locus YPR025C, strain CCL1, stronger effect = lower value 0.927 | locus YPR106W, strain ISR1, stronger effect = lower value 0.919 | locus YPR111W, strain DBF20, stronger effect = lower value 0.885
